Reference: PubChem BioAssay (NCI)
The panel holds about 79,000 compounds, 15% with a hit somewhere; the sample as a whole holds those more often. Activity calls are given as the source filed them. No stated cut-off is given here; in the data, active means growth inhibition above about 70%; inactive means the rest.

Key:
[1] = NCI Yeast Anticancer Drug Screen. Data for the wt1 strain (AID 149);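 further: 0% = growth of vehicle-treated wt1 cultures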; conditions: S. cerevisiae wt1 strain (SPY 50644) growth inhibition, stronger effect = higher value
Outline: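 wt1 strain grown with compound or vehicle; inhibition taken from the growth difference.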

[2] = NCI Yeast Anticancer Drug Screen. Data for the rad50EPP+ strain (AID 151);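 further: 0% = growth of vehicle-treated control cultures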; conditions: S. cerevisiae rad50 mutant strain, stronger effect = higher value
Outline: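 Exposing the rad50EPP+ strain to each compound, growth was compared with vehicle-only cultures to give inhibition.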

[3] = NCI Yeast Anticancer Drug Screen. Data for the rad50 strain (AID 155);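 further: 0% = growth of vehicle-only cultures of the same strain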; conditions: S. cerevisiae rad50 strain growth inhibition, stronger effect = higher value
Outline: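 DNA repair mutant yeast, compound exposure, growth read-out; inhibition is taken relative to vehicle.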

[4] = NCI Yeast Anticancer Drug Screen. Data for the mec2-1 strain (AID 157); conditions: S. cerevisiae mec2-1 strain, stronger effect = higher value
Outline: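 Readout is yeast growth inhibition, normalised to vehicle-treated controls, in the mec2-1 strain exposed to compound.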

[5] = NCI Yeast Anticancer Drug Screen. Data for the rad14 strain (AID 159);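 further: 0% = growth of vehicle-treated control cultures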; conditions: S. cerevisiae rad14 strain growth inhibition, stronger effect = higher value
Outline: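 DNA repair-defective yeast, compound-exposed; % growth inhibition derived by comparison with vehicle-treated controls.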

[6] = NCI Yeast Anticancer Drug Screen. Data for the sgs1 mgt1 strain (AID 161);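 further: 0% = growth of cultures given vehicle only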; conditions: S. cerevisiae sgs1 mgt1 strain, stronger effect = higher value
Outline: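 Compounds are added to genetically altered yeast, and growth is compared with cultures given vehicle alone to give percent inhibition.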

[7] = NCI Yeast Anticancer Drug Screen. Data for the CLN2oe strain (AID 163);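 further: 0% = growth of vehicle-only control cultures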; conditions: S. cerevisiae CLN2oe strain, stronger effect = higher value
Outline: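 Values reflect how much compound exposure reduced yeast growth, referenced to vehicle-exposed cells. Assay organism is a strain with a defined genetic change affecting cell-cycle control.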

[8] = NCI Yeast Anticancer Drug Screen. Data for the cln2 rad14 strain (AID 165);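 further: 0% = growth equal to vehicle treated cultures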; conditions: S. cerevisiae cln2 rad14 strain, stronger effect = higher value
Outline: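 Relative to vehicle controls, growth inhibition of compound-treated cln2 rad14 yeast was recorded.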

[9] = NCI Yeast Anticancer Drug Screen. Data for the bub3 strain (AID 167); conditions: S. cerevisiae bub3 mutant strain, stronger effect = higher value
Outline: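 In this screen, a yeast mutant lacking normal mitotic checkpoint function is challenged with compound. Relative growth versus vehicle gives the inhibition value.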

[10] = NCI Yeast Anticancer Drug Screen. Data for the wt2 strain (AID 169);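 further: 0% = growth of vehicle-treated yeast cultures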; conditions: S. cerevisiae wt2 strain growth inhibition, stronger effect = higher value
Outline: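 Values express reduction in yeast growth under compound treatment, referenced to vehicle-treated cells.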

[11] = NCI Yeast Anticancer Drug Screen. Data for the mlh1 strain (AID 171);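 further: 0% = growth of vehicle-treated control cultures of the same strain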; conditions: S. cerevisiae mlh1 strain growth inhibition, stronger effect = higher value
Outline: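 Steps: expose the defined-mutant yeast strain to compound; expose a parallel culture to vehicle; measure growth; express compound effect as inhibition relative to the vehicle culture.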

[12] = NCI Yeast Anticancer Drug Screen. Data for the sgs1 strain (AID 173);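 further: 0% = growth of vehicle-only control cultures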; conditions: S. cerevisiae sgs1 mutant, stronger effect = higher value
Outline: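 Treat defined-mutant yeast with compound; measure growth; calculate inhibition relative to vehicle-treated cells.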

[13] = NCI Yeast Anticancer Drug Screen. Data for the mlh1 rad18 strain (AID 175); conditions: S. cerevisiae mlh1 rad18 strain growth inhibition, stronger effect = higher value
Outline: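 Test agents were incubated with a yeast strain of defined genotype (DNA damage repair defect). Inhibition of growth was derived by comparison with vehicle-exposed cultures.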

[14] = NCI Yeast Anticancer Drug Screen. Data for the rad18 strain (AID 177); conditions: S. cerevisiae rad18 mutant growth inhibition, stronger effect = higher value
Outline: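 A genetically defined yeast mutant impaired in DNA damage repair was treated with test compounds, then its growth was measured against cultures receiving vehicle alone.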

[15] = NCI Yeast Anticancer Drug Screen. Data for the mgt1 strain (AID 153); conditions: S. cerevisiae mgt1 mutant growth inhibition, stronger effect = higher value
Outline: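 Genetically defined yeast (mgt1) treated with compound; inhibition of growth expressed against vehicle-treated controls.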

[16] = at 5.0 µM (retest, dose inferred, filed as 0.5)
[17] = at 50.0 µM (retest, dose inferred, filed as 5.0)

Measured: growth inhibition

CCC1SC(=S)N(c2ccc(Cl)cc2)C1=O (centres undefined)
inactive: [1]; at 1.2 µM -2% | [1]; at 3.7 µM -2% | [1]; at 11.0 µM 10% | [1]; at 33.0 µM 23% | [2]; at 1.2 µM -5% | [2]; at 3.7 µM 21% | [2]; at 11.0 µM 42% | [3]; at 1.2 µM -17% | [3]; at 3.7 µM -19% | [3]; [16] 8% | [3]; at 11.0 µM 6% | [3]; [17] 35% | [3]; at 50.0 µM 45% | [4]; at 1.2 µM -3% | [4]; at 3.7 µM -5% | [4]; [16] 1% | [4]; at 11.0 µM -6% | [4]; at 33.0 µM -9% | [4]; [17] 43% | [4]; at 50.0 µM 26.7% | [4]; at 100.0 µM 16% | [5]; at 1.2 µM 4% | [5]; at 3.7 µM 1% | [5]; at 11.0 µM 12% | [5]; at 33.0 µM 26% | [6]; [16] 4% | [6]; [17] 68% | [6]; at 50.0 µM 66% | [7]; at 1.2 µM -9% | [7]; at 3.7 µM -10% | [7]; at 11.0 µM -16% | [7]; at 33.0 µM -20% | [8]; [16] -3% | [8]; [17] -4% | [8]; at 50.0 µM -11.6% | [9]; at 1.2 µM -11% | [9]; at 3.7 µM -10% | [9]; [16] -6% | [9]; at 11.0 µM -13% | [9]; at 33.0 µM 22% | [9]; [17] 44% | [9]; at 50.0 µM 6.05% | [10]; at 1.2 µM -5% | [10]; at 3.7 µM 1% | [10]; at 11.0 µM 20% | [10]; at 33.0 µM 65% | [11]; at 1.2 µM -14% | [11]; at 3.7 µM -10% | [11]; at 11.0 µM -10% | [11]; at 33.0 µM 48% | [12]; at 1.2 µM -8% | [12]; at 3.7 µM -8% | [12]; at 11.0 µM 22% | [13]; [16] 0% | [13]; at 50.0 µM 65% | [14]; at 1.2 µM -8% | [14]; at 3.7 µM -10% | [14]; at 11.0 µM -3% | [14]; at 33.0 µM 48%
active: [1]; at 100.0 µM 78% | [2]; at 33.0 µM 96% | [2]; at 100.0 µM 98% | [3]; at 33.0 µM 84% | [3]; at 100.0 µM 96% | [5]; at 100.0 µM 75% | [7]; at 100.0 µM 75% | [9]; at 100.0 µM 97% | [10]; at 100.0 µM 92% | [11]; at 100.0 µM 97% | [12]; at 33.0 µM 75% | [12]; at 100.0 µM 98% | [13]; [17] 71% | [14]; at 100.0 µM 87%

CC[N+]1(C)CCC(O)(/C=C/c2ccc(Cl)c(Cl)c2)C(C(=O)/C=C/c2ccc(Cl)c(Cl)c2)C1 (centres undefined)
inactive: [1]; at 1.2 µM -29% | [1]; at 3.7 µM 30% | [2]; at 1.2 µM 12% | [3]; at 1.2 µM 7% | [3]; at 3.7 µM 52% | [4]; at 1.2 µM 36% | [5]; at 1.2 µM 6% | [5]; at 3.7 µM 39% | [7]; at 1.2 µM -8% | [7]; at 3.7 µM 15% | [8]; [16] 46% | [9]; at 1.2 µM 0% | [9]; at 3.7 µM 20% | [10]; at 1.2 µM -4% | [10]; at 3.7 µM 29% | [11]; at 1.2 µM 6% | [11]; at 3.7 µM 45% | [12]; at 1.2 µM 15% | [14]; at 1.2 µM 29%
active: [1]; at 11.0 µM 99% | [1]; at 33.0 µM 99% | [1]; at 100.0 µM 98% | [2]; at 3.7 µM 85% | [2]; at 11.0 µM 99% | [2]; at 33.0 µM 99% | [2]; at 100.0 µM 99% | [3]; [16] 85% | [3]; at 11.0 µM 99% | [3]; at 33.0 µM 99% | [3]; [17] 98% | [3]; at 50.0 µM 99.5% | [3]; at 100.0 µM 98% | [4]; at 3.7 µM 88% | [4]; [16] 86% | [4]; at 11.0 µM 99% | [4]; at 33.0 µM 99% | [4]; [17] 99% | [4]; at 50.0 µM 99.3% | [4]; at 100.0 µM 99% | [5]; at 11.0 µM 99% | [5]; at 33.0 µM 99% | [5]; at 100.0 µM 99% | [6]; [16] 88% | [6]; [17] 98% | [6]; at 50.0 µM 99.5% | [7]; at 11.0 µM 99% | [7]; at 33.0 µM 98% | [7]; at 100.0 µM 99% | [8]; [17] 99% | [8]; at 50.0 µM 99% | [9]; [16] 90% | [9]; at 11.0 µM 98% | [9]; at 33.0 µM 99% | [9]; [17] 99% | [9]; at 50.0 µM 99.1% | [9]; at 100.0 µM 96% | [10]; at 11.0 µM 99% | [10]; at 33.0 µM 99% | [10]; at 100.0 µM 99% | [11]; at 11.0 µM 99% | [11]; at 33.0 µM 99% | [11]; at 100.0 µM 99% | [12]; at 3.7 µM 71% | [12]; at 11.0 µM 99% | [12]; at 33.0 µM 99% | [12]; at 100.0 µM 98% | [13]; [16] 82% | [13]; [17] 99% | [13]; at 50.0 µM 99.2% | [14]; at 3.7 µM 77% | [14]; at 11.0 µM 99% | [14]; at 33.0 µM 99% | [14]; at 100.0 µM 99%

O=C(O)NCC1CCCCC1 (tested in a mixture with another compound)
inactive: [1]; at 1.2 µM -1% | [1]; at 3.7 µM -4% | [1]; at 11.0 µM -4% | [1]; at 33.0 µM -5% | [1]; at 100.0 µM -4% | [15]; at 1.2 µM -2% | [15]; at 3.7 µM -4% | [15]; at 11.0 µM -4% | [15]; at 33.0 µM -4% | [15]; at 100.0 µM 16% | [3]; at 1.2 µM 2% | [3]; at 3.7 µM -3% | [3]; [16] 1% | [3]; at 11.0 µM -6% | [3]; at 33.0 µM 7% | [3]; [17] 38% | [3]; at 50.0 µM -12.8% | [4]; at 1.2 µM -3% | [4]; at 3.7 µM -1% | [4]; [16] -15% | [4]; at 11.0 µM -4% | [4]; at 33.0 µM -5% | [4]; [17] 19% | [4]; at 50.0 µM 8.35% | [4]; at 100.0 µM 22% | [5]; at 1.2 µM 0% | [5]; at 3.7 µM -6% | [5]; at 11.0 µM -5% | [5]; at 33.0 µM -1% | [5]; at 100.0 µM 61% | [6]; [16] -2% | [6]; [17] 39% | [6]; at 50.0 µM -35.7% | [7]; at 1.2 µM 1% | [7]; at 3.7 µM -7% | [7]; at 11.0 µM -6% | [7]; at 33.0 µM -5% | [7]; at 100.0 µM 26% | [8]; [16] -4% | [8]; [17] 11% | [8]; at 50.0 µM 33% | [9]; at 1.2 µM -4% | [9]; at 3.7 µM -4% | [9]; [16] -5% | [9]; at 11.0 µM -7% | [9]; at 33.0 µM -2% | [9]; [17] 10% | [9]; at 50.0 µM 0.5% | [9]; at 100.0 µM 58% | [10]; at 1.2 µM -2% | [10]; at 3.7 µM 2% | [10]; at 11.0 µM -5% | [10]; at 33.0 µM -4% | [10]; at 100.0 µM 37% | [11]; at 1.2 µM -2% | [11]; at 3.7 µM -6% | [11]; at 11.0 µM -7% | [11]; at 33.0 µM -3% | [11]; at 100.0 µM 32% | [13]; [16] 0% | [13]; [17] 34% | [13]; at 50.0 µM 6.1% | [14]; at 1.2 µM 0% | [14]; at 3.7 µM -1% | [14]; at 11.0 µM -5% | [14]; at 33.0 µM 2% | [14]; at 100.0 µM 45%
active: [3]; at 100.0 µM 83%
